# Several values for one entry are separate records, joined by “and”; a condition that tells them apart may be missing. Identical values can stand only once. Records with an inconclusive call do not appear. Where a structure was tested more than once in an assay, its records may differ in their call. Activity calls are given as the source filed them. Calls follow the shape of the dose curve; as a rule, active = well fitted cell-killing curve with a large enough effect in the repeat runs; inconclusive = weak or mixed curves, or effect the other way; inactive = no such curve, though single readings can be large or run the other way.
# Experiment: qHTS assay for identifying genotoxic compounds that show differential cytotoxicity against isogenic chicken DT40 cell lines with known DNA damage response pathways - Rev3 mutant cell line (AID 743014); also: nearly all actives have a fitted effect of over 55% in size
# Conditions: chicken DT40 Rev3-/- viability, CellTiter-Glo, 40 h; series mostly up to 68.4 µM
# Potency is read from the fitted curve at half-maximal effect.
row,SMILES,Potency
1,CCCCCCCCCCCCN(CCO)CCO,0.172 µM (active)
2,CCCCNc1c(C(=O)OCC)c(C)nc2c1cnn2CC,23.7 µM (active)
3,CCCCCCCCCCCCCCCC,inactive
4,Oc1ccc(-c2ccccc2)c(Cl)c1,30.6 µM (active)
5,S=C(SSSSSSC(=S)N1CCCCC1)N1CCCCC1,0.425 µM (active)
6,COc1cccc(CCc2ccccc2OCC(CN(C)C)OC(=O)CCC(=O)O)c1 (configuration not stated),10.6 µM (active)
7,Cc1cc2c(C(C)C)c(O)c(O)c(C=O)c2c(O)c1-c1c(C)cc2c(C(C)C)c(O)c(O)c(C=O)c2c1O,13.3 µM (active)
8,ClC/C=C\CCl,inactive
9,O=S(=O)(O)CCCN1CCOCC1,inactive
10,CC(=O)Nc1ccc(O)cc1,inactive
11,CO[C@H]1C=CO[C@@]2(C)Oc3c(C)c(O)c4c(O)c(cc(O)c4c3C2=O)NC(=O)/C(C)=C\C=C/[C@H](C)[C@H](O)[C@@H](C)[C@@H](O)[C@@H](C)[C@H](OC(C)=O)[C@@H]1C,inactive and 6.91 µM (active)
12,CNC(=S)NN,7.7 µM (active)
13,CNC(=O)c1cc(Oc2ccc(NC(=O)Nc3ccc(Cl)c(C(F)(F)F)c3)cc2)ccn1,5.31 µM (active)
14,Cc1cccc(Br)c1,inactive
15,CC1=C(/C=C/C(C)=C/C=C/C(C)=C/C(=O)Nc2ccc(O)cc2)C(C)(C)CCC1,13.3 µM (active) and 9.94 µM (active)
16,CC(C)=C1CC[C@@H](C)CC1=O,inactive
17,O=C1c2c(O)ccc([N+](=O)[O-])c2C(=O)c2c([N+](=O)[O-])ccc(O)c21,6.8 µM (active)
